From PubChem BioAssay (EPA / NIEHS)
Values joined by “and” are separate entries in the source; they are usually repeats but may differ in a detail not shown here. Equal values may be shown once. Where a structure was tested more than once in an assay, its records may differ in their call. Active and inactive are the calls of the source. Rule for the calls: active = hit-call score of the fitted dose curve at least 0.9, where 1 is the maximum; inactive = score below 0.9.

Each molecule was assayed on Plasminogen activator inhibitor-1 (PAI1), SERPINE1 (gene 5054) (assay: BSK_MyoF_PAI1: BioMAP Diversity Plus: MyoF Assay for Plasminogen activator inhibitor-1 (PAI1) Biomarker Activity (AID 2284256;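 for outcome: PAI-1 protein level measured by ELISA in fibroblast cultures; PAI-1 read 24 h after compound addition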)). Details: primary human lung fibroblasts.
Summary of the method: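 Primary human lung fibroblasts are dosed and incubated 24 h. PAI-1 is then measured by ELISA, while parallel cultures undergo SRB staining for overt cytotoxicity. Increases over DMSO define activity.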
`COC(=O)CCC(F)(F)C(F)(F)C(F)(F)C(F)(F)F` was tested, and the outcome was “inactive”. For `FC(F)(I)C(F)(F)C(F)(F)C(F)(F)I`, the AC50 was 55.6 µM (active) and 46 µM (active) and 56.7 µM (active). For `C=C(C)C(=O)OCC(F)(F)C(F)(F)C(F)(F)F`, the outcome was “inactive”. With `O=C(O)C(F)(F)C(F)(F)F` the outcome was “inactive”. For `N=C(N)C(F)(F)C(F)(F)C(F)(F)C(F)(F)C(F)(F)C(F)(F)C(F)(F)F`, the outcome was “inactive”. In the case of `FC(F)(F)C(F)(F)C(F)(F)C(F)(F)C(F)(F)C(F)(F)C(F)(F)C(F)(F)CCS`, the outcome is reported as “inactive”. For `O=C(O)C=C(C(F)(F)F)C(F)(F)F`, the outcome was “inactive”. For `FC(F)(F)C(F)(F)C(F)(F)CI`, the outcome was “inactive”. In the case of `CC(C)(C)C(=O)CC(=O)C(F)(F)C(F)(F)C(F)(F)F`, the outcome is reported as “inactive”. With `FC(F)(F)C(F)(F)C(F)(F)C(F)(F)C(F)(F)C(F)(F)C(F)(F)Br` the outcome was “inactive”. For `FC(F)(F)C(F)(F)C(F)(F)C(F)(F)C(F)(F)CCI`, the outcome was “inactive”. `O=C(O)C(F)(F)C(F)(F)C(F)(F)C(F)(F)C(F)(F)C(F)(F)C(F)(F)C(F)(F)Cl` was tested, and the AC50 was 48.2 µM (active) and 48.5 µM (active). `O=P(O)(O)OCCC(F)(F)C(F)(F)C(F)(F)C(F)(F)C(F)(F)C(F)(F)F` was tested, and the outcome was “inactive”. `FC(F)(F)C(F)(F)C(F)(F)C(F)(F)C(F)(F)C(F)(F)CCS` was tested, and the AC50 was 79.5 nM (active) and the outcome was “inactive”. With `FC(F)(F)C(F)(F)C(F)(F)C(F)(F)CCI` the outcome was “inactive”. For `C=CC(F)(F)C(F)(F)C(F)(F)C(F)(F)C(F)(F)C(F)(F)C(F)(F)C(F)(F)C=C`, the outcome was “inactive”. In the case of `CCCCCCCCC(F)(F)C(F)(F)C(F)(F)C(F)(F)C(F)(F)C(F)(F)F`, the outcome is reported as “inactive”. With `C=C(C)C(=O)OCC(F)(F)C(F)(F)C(F)(F)C(F)(F)C(F)(F)C(F)(F)C(F)(F)F` the outcome was “inactive”. For `O=C(Cl)C(F)(F)C(F)(F)C(F)(F)C(F)(F)C(F)(F)C(F)(F)C(F)(F)C(F)(F)F`, the AC50 was 30000 nM (active) and the outcome was “inactive”. For `OCC(F)(F)C(F)(F)C(F)(F)F`, the outcome was “inactive”.

The molecules below were run on CD69, CD69 (gene 969) (assay: BSK_IMphg_CD69: BioMAP Diversity Plus: IMphg Assay for CD69 Biomarker Activity (AID 2284257)). Details: primary human endothelial cells with macrophages.
Summary of the method: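 Readout is ELISA for CD69 in primary human venular endothelial cell/macrophage co-culture, taken at 24 h post-dosing. SRB staining of parallel cultures gauged overt cytotoxicity; signal increase versus DMSO defined activity.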
With `O=C(O)C(F)(F)C(F)(F)C(F)(F)C(F)(F)C(F)(F)C(F)(F)C(F)(F)C(F)(F)C(F)(F)C(F)(F)C(F)(F)C(F)(F)F` the outcome was “inactive”. With `FC1CC(F)(F)C(F)(F)C1(F)F` (configuration not stated) the outcome was “inactive”. `O=C(O)C(F)(F)C(F)(F)C(F)F` was tested, and the outcome was “inactive”. With `O=C(O)C(F)(F)C(F)(F)OC(F)(F)F` the outcome was “inactive”. In the case of `O=C(O)C(F)(F)C(F)(F)C(F)(F)C(F)(F)C(F)(F)C(F)(F)C(F)(F)C(F)(F)C(F)(F)C(F)F`, the AC50 is reported as 30 µM (active) and the outcome is reported as “inactive”. With `OCCCC(F)(F)C(F)(F)C(F)(F)C(F)(F)C(F)(F)C(F)(F)C(F)(F)F` the AC50 was 50 µM (active) and the outcome was “inactive”. In the case of `NC(=O)C(F)(F)C(F)(F)C(F)(F)C(F)(F)F`, the outcome is reported as “inactive”. In the case of `Cc1ccc(S(=O)(=O)OCC(F)(F)C(F)(F)C(F)(F)C(F)(F)C(F)(F)C(F)F)cc1`, the outcome is reported as “inactive”. In the case of `FC(F)(F)C(F)(F)C(F)(F)N(C(F)(F)C(F)(F)C(F)(F)F)C(F)(F)C(F)(F)C(F)(F)F`, the AC50 is reported as 1.09 µM (active) and the outcome is reported as “inactive”. For `FC(F)(F)C(F)(F)C(F)(F)C(F)(F)C(F)(F)C(F)(F)C(F)(F)I`, the outcome was “inactive”. `O=C(O)C(F)(F)C(F)(F)C(F)(F)C(F)(F)C(F)(F)C(F)(F)C(F)(F)C(F)(F)C(F)(F)C(F)(F)C(F)(F)C(F)(F)C(F)(F)F` was tested, and the outcome was “inactive”. For `CCO[Si](CCC(F)(F)C(F)(F)C(F)(F)C(F)(F)C(F)(F)C(F)(F)F)(OCC)OCC`, the AC50 was 0.26 µM (active) and the outcome was “inactive”. `OCC(F)(F)C(F)(F)C(F)(F)C(F)F` was tested, and the outcome was “inactive”. For `OCCCC(F)(F)C(F)(F)C(F)(F)F`, the outcome was “inactive”. In the case of `FC(F)(Br)C(F)(F)C(F)(F)C(F)(F)C(F)(F)C(F)(F)Br`, the outcome is reported as “inactive”. For `COC(=O)CCC(F)(F)C(F)(F)C(F)(F)C(F)(F)F`, the outcome was “inactive”. `FC(F)(I)C(F)(F)C(F)(F)C(F)(F)I` was tested, and the AC50 was 10.1 µM (active) and the outcome was “inactive”. `C=C(C)C(=O)OCC(F)(F)C(F)(F)C(F)(F)F` was tested, and the outcome was “inactive”. `O=C(O)C(F)(F)C(F)(F)F` was tested, and the outcome was “inactive”. In the case of `N=C(N)C(F)(F)C(F)(F)C(F)(F)C(F)(F)C(F)(F)C(F)(F)C(F)(F)F`, the outcome is reported as “inactive”. In the case of `FC(F)(F)C(F)(F)C(F)(F)C(F)(F)C(F)(F)C(F)(F)C(F)(F)C(F)(F)CCS`, the outcome is reported as “inactive”. For `O=C(O)C=C(C(F)(F)F)C(F)(F)F`, the outcome was “inactive”. For `FC(F)(F)C(F)(F)C(F)(F)CI`, the outcome was “inactive”. `CC(C)(C)C(=O)CC(=O)C(F)(F)C(F)(F)C(F)(F)F` was tested, and the outcome was “inactive”. With `FC(F)(F)C(F)(F)C(F)(F)C(F)(F)C(F)(F)C(F)(F)C(F)(F)Br` the outcome was “inactive”. For `FC(F)(F)C(F)(F)C(F)(F)C(F)(F)C(F)(F)CCI`, the outcome was “inactive”. With `O=C(O)C(F)(F)C(F)(F)C(F)(F)C(F)(F)C(F)(F)C(F)(F)C(F)(F)C(F)(F)Cl` the AC50 was 41.5 µM (active) and 30 µM (active). `O=P(O)(O)OCCC(F)(F)C(F)(F)C(F)(F)C(F)(F)C(F)(F)C(F)(F)F` was tested, and the outcome was “inactive”. For `FC(F)(F)C(F)(F)C(F)(F)C(F)(F)C(F)(F)C(F)(F)CCS`, the outcome was “inactive”. With `FC(F)(F)C(F)(F)C(F)(F)C(F)(F)CCI` the outcome was “inactive”. With `C=CC(F)(F)C(F)(F)C(F)(F)C(F)(F)C(F)(F)C(F)(F)C(F)(F)C(F)(F)C=C` the outcome was “inactive”. In the case of `CCCCCCCCC(F)(F)C(F)(F)C(F)(F)C(F)(F)C(F)(F)C(F)(F)F`, the outcome is reported as “inactive”. With `C=C(C)C(=O)OCC(F)(F)C(F)(F)C(F)(F)C(F)(F)C(F)(F)C(F)(F)C(F)(F)F` the outcome was “inactive”. `O=C(Cl)C(F)(F)C(F)(F)C(F)(F)C(F)(F)C(F)(F)C(F)(F)C(F)(F)C(F)(F)F` was tested, and the AC50 was 55.1 µM (active) and 33.8 µM (active) and 45.9 µM (active). In the case of `OCC(F)(F)C(F)(F)C(F)(F)F`, the outcome is reported as “inactive”.
